Data as given in PubChem BioAssay AID1159580 (chemical genetic matrix, 2015).
Screen size: about 5,500 compounds; about 2,000 (36%) were called active. Not shown: some 18% with an inconclusive outcome. Rule as the data show it: active = normalized growth mostly below about 0.91 (no sharp cut-off); inconclusive = no clear call, values can overlap the other calls; inactive = mostly above about 0.92. Some of the results follow.

Test: chemical genetic growth profiling, strain panel (AID 1159580);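 also: tested at 20 µM; growth read once vehicle control cultures reached saturation at 30 °C; 1 = growth at the plate median or of vehicle wells; lower values mean less growth of the strain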
Settings: S. cerevisiae deletion strains, growth OD

Measured: normalized growth

CC(C)NCC(O)c1ccc(NS(C)(=O)=O)cc1 (stereo unspecified)
inactive: locus YAL040C, strain CLN3, stronger effect = lower value 1.01 | locus YCL061C, strain MRC1 (second series), stronger effect = lower value 1 | locus YDR363W, strain ESC2, stronger effect = lower value 0.973 | locus YER002W, strain NOP16, stronger effect = lower value 1 | locus YGR078C, strain PAC10, stronger effect = lower value 1.01 | locus YJR075W, strain HOC1, stronger effect = lower value 0.986 | locus YMR263W, strain SAP30, stronger effect = lower value 1 | locus YMR307W, strain GAS1, stronger effect = lower value 1.02 | locus YNL153C, strain GIM3, stronger effect = lower value 1.04 | locus YNL175C, strain NOP13, stronger effect = lower value 1 | locus YNL197C, strain WHI3, stronger effect = lower value 1.01 | locus YNL224C, strain SQS1, stronger effect = lower value 1 | locus YNL322C, strain KRE1, stronger effect = lower value 0.985 | locus YOR083W, strain WHI5 (second series), stronger effect = lower value 1 | locus YPL055C, strain LGE1, stronger effect = lower value 0.977 | locus YPL241C, strain CIN2, stronger effect = lower value 0.999
